We go through 13 compounds from PubChem BioAssay (NCI).

Compounds without any hit were thinned out: in the full panel of roughly 83,000, 20% have a hit.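 The test compound was applied at a single concentration to cells in 96-well plates for 48 hours, and percent growth was recorded.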 Values without a mark were called inactive. Active and inactive are the calls of the source. The calls were made as follows: active = growth percent below 10; inactive = the rest.

What all share (assay): NCI-60 one-dose screen, 48 h (100 = growth as untreated, 0 = no growth, -100 = all killed)
Details in all cases: 10 µM unless noted

In assay [1] the test system is SK-MEL-2 melanoma.
Assay [2] relates to EKVX NSCLC.
Assay [3] deals with UO-31 renal.
For assay [4], the system named is TK-10 renal.
For assay [5], the system named is ACHN renal.
Assay [6] deals with CAKI-1 renal.
In assay [7] the test system is A498 renal.
For assay [8], the system named is CCRF-CEM leukemia.
The test system of assay [9] is MOLT-4 leukemia.

For the compound `CC(=O)OC[C@@]1(C)C2CC[C@]3(C)C(CC=C4C5CC(C)(C)CC[C@]5(C(=O)Nc5ccc(Br)cc5)CC[C@]43C)[C@@]2(C)C[C@@H](OC(C)=O)[C@@H]1OC(C)=O` (some centres not stated), the growth is 42.2% in assay [1]; 32.8% in [2]; 37.2% in assay [3]; 45.7% in assay [4]; 39% in [5]; 42% in assay [6]. Moreover, the growth in assay [7] was 64.3%; in [8], 28.7%; in assay [9], 38%.
As for `CN(C)c1ccnc(CNCCSC2(c3ccc(C(F)(F)F)cc3)c3ccccc3C=Cc3ccccc32)c1`, the growth in assay [1] is -41.1% (active); in assay [2], -23.9% (active); in [3] it was 17.6%; in assay [4], 12.4%; in [5], 13.2%; in assay [6] it was 6.81% (active). Besides, the values for the growth in assay [7], in assay [8] and in assay [9] were 21.6%, 0.384% (active) and 16.1%, respectively.
As to `N#Cc1c(-c2ccc(Br)cc2)nc2n[nH]c(-c3ccc(Br)cc3)c2c1-c1ccc(F)cc1`, the growth in assay [1] was 109%; in [2], 70.7%; in [3], 65.3%; in assay [4] it was 135%; in [5], 91.2%; in assay [6], 70.1%. Moreover, the results for the growth in assay [7], in assay [8] and in [9] were 163%, 102% and 74.9%, respectively.
As for `S=C(Nc1ccccc1)Nc1ccc(OCc2nc3ccccc3[nH]2)cc1`, the growth in assay [1] is 24.6%; in [2], 46.3%; in assay [3] it was 30.4%; in assay [4] it was 72.3%; in assay [5] it was 24.6%; in assay [6] it was 18.9%. The growth in [7] is 72.1%; in [8], 28.9%; in [9], 19.8%.
As to `CCCCSc1nc(NCCc2c[nH]c3ccccc23)c(C#N)c(-c2ccc(F)cc2)n1`, the growth is 72% in [1]; 40.9% in assay [2]; 56.3% in assay [3]; 107% in assay [4]; 71.9% in assay [5]; 48.2% in [6]. Besides, the figures for the growth in assay [7], in [8] and in [9] were 103%, 36.5% and 36.5%, respectively.
On to `COc1ccc(-c2nc3ccc(C(=O)NN4C(=O)c5ccc([N+](=O)[O-])cc5C4=O)cc3[nH]2)cc1`, for which the growth in assay [1] is 101%; in [2] it was 90.7%; in assay [3] it was 88.6%; in assay [4], 101%; in [5] it was 98.4%; in assay [6], 92.6%. The growth in assay [7] is 103%; in assay [8], 83.3%; in [9], 98.7%.
As for `CCN1C(=O)N(CC)C2NNC(Sc3c(C(=O)O)c4ccccc4n(C4CCCC4)c3=O)=NC21` (configuration not stated), the growth in assay [1] was 27%; in assay [2] it was 45.7%; in [3], 46.8%; in assay [4], 80.1%; in assay [5], 25.7%; in assay [6], 27.5%. The values for the growth in assay [7], in assay [8] and in assay [9] were 102%, 24.8% and 24.1%, respectively.
On to `C#C[C@]1(O)CC[C@H]2[C@@H]3CC=C4c5sc(-c6ccc(O)c(O)c6)nc5CC[C@]4(C)[C@H]3CC[C@@]21C`, for which the growth was -97.9% (active) in assay [1]; -74.4% (active) in assay [2]; -93.8% (active) in [3]; -44.9% (active) in [4]; -88.9% (active) in assay [5]; -51.2% (active) in [6]. The growth in [7] was -88.5% (active); in assay [8], -27.9% (active); in assay [9], -48% (active).
On to `Cc1sc(C(NC(=O)OCCn2c([N+](=O)[O-])cnc2C)C(F)(F)Cl)nc1-c1ccc(OC(F)(F)F)cc1` (configuration not stated), for which the growth is -90.7% (active) in assay [1]; -98% (active) in [2]; -95.5% (active) in assay [3]; -91.7% (active) in assay [4]; -98.5% (active) in assay [5]; -76.6% (active) in assay [6]. Also, the growth in assay [7] was -89.7% (active); in assay [8], -17.4% (active); in assay [9] it was 2.22% (active).
As to `Cc1cccc(NC(=O)[C@]23CCC(C)(C)CC2C2=CCC4[C@@]5(C)C[C@@H](O)[C@H](O)[C@@](C)(CO)C5CC[C@@]4(C)[C@]2(C)CC3)c1` (some centres not stated), the growth in [1] was 32.2%; in assay [2], 11.5%; in assay [3], 14.3%; in assay [4] it was 52.9%; in assay [5] it was 1.52% (active); in assay [6] it was 22.8%. For the same compound, the values for the growth in assay [7], in [8] and in assay [9] were -11.3% (active), 15.8% and 5.2% (active), respectively.
For `Cn1cc(-c2nnc(N)nc2-c2c[nH]c3ccccc23)c2cccnc21`, the growth was 24.3% in assay [1]; 62.3% in [2]; 48% in [3]; 91.5% in [4]; 56.9% in [5]; 43.2% in assay [6]. In addition, the growth is 86.4% in [7], 34.6% in [8] and 26.7% in assay [9].
In the case of `COc1cc2c(c(OC)c1OC)C(=O)CC(c1cccc(NC(=O)c3cc(NC(=O)[C@@H](N)CO)ccc3C)c1)O2` (some centres not stated), the growth in assay [1] is 111%; in assay [2] it was 108%; in assay [3] it was 92%; in assay [4], 105%; in [5] it was 107%; in assay [6], 99.9%. Also, the values for the growth in assay [7], in assay [8] and in [9] were 126%, 102% and 114%, respectively.
Consider `Cn1cc(-c2cc3nc(-c4cn(C)c5ncc(Br)cc45)cc(N)n3n2)c2ccccc21`, for which the growth in assay [1] was -73.6% (active); in [2] it was -44.2% (active); in [3], -36.3% (active); in assay [4], -32.8% (active); in [5], -45.9% (active); in [6] it was 1.08% (active). The growth is -24.3% (active) in assay [7], -23.9% (active) in assay [8] and -42% (active) in assay [9].
